Source: paper PMC7862700, “An all-to-all approach to the identification of sequence-specific readers for epigenetic DNA modifications on cytosine”

What was measured:
Experiment in all cases: DAPPL (digital affinity profiling via proximity ligation, sequencing); 10 mM Tris-HCl pH 7.5, 50 mM NaCl, 1 mM DTT, 4% glycerol, room temperature, 30 min; GST-TFs on glutathione beads, 16-mer random dsDNA library, 0.1% formaldehyde crosslink after washing; high values mean tight binding
FLI1 = biological target: T1, FLI1 (Homo sapiens, UniProt Q01543 1-452); details: protein: recombinant; tags: N-terminal GST; dsDNA, one strand shown
T1 sequence: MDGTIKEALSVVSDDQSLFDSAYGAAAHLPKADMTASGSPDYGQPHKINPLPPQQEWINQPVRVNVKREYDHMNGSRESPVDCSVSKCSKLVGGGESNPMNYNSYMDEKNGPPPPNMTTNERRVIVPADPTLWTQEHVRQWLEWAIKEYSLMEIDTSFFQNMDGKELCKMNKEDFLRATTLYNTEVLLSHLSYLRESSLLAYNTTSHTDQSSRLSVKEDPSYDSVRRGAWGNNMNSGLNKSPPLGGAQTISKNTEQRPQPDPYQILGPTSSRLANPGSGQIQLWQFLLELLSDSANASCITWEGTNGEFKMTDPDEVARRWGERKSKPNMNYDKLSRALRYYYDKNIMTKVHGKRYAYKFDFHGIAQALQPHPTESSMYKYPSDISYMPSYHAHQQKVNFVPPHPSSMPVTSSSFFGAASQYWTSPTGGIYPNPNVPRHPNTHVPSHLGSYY
Method in brief: (§1)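 After expression in yeast as GST fusions, human transcription factors were bound to glutathione beads, DNA-barcoded and mixed with a tag-only sample. The pools were incubated with 200 nmole of a 16-mer random double-stranded DNA library in Tris/NaCl/DTT/glycerol buffer (30 min, room temperature), washed and crosslinked with 0.1% formaldehyde. Proximity ligation with BsaI/T4 ligase ran for 1 h at 37 °C, before PCR amplification and sequencing on an Illumina NextSeq500. Binding signal is a hexamer's read frequency for a factor divided by its frequency for the tag-only sample.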

ELK1 = biological target: T2, ELK1 (Homo sapiens, UniProt P19419 1-428); details: protein: recombinant; tags: N-terminal GST; dsDNA, one strand shown
T2 sequence: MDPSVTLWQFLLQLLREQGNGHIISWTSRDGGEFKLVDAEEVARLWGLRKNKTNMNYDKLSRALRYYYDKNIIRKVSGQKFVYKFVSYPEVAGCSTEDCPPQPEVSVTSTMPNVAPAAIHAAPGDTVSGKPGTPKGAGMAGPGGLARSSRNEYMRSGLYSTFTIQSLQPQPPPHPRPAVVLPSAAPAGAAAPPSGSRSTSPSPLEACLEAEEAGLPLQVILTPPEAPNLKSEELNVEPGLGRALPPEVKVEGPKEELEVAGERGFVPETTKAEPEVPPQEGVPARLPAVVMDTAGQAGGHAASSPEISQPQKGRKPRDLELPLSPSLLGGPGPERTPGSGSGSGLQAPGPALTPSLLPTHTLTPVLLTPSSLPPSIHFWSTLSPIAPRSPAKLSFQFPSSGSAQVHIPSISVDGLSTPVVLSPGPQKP
Method in brief: as §1

GABPA = biological target: T3, GABPA (Homo sapiens, UniProt Q06546 1-454); details: protein: recombinant; tags: N-terminal GST; dsDNA, one strand shown
T3 sequence: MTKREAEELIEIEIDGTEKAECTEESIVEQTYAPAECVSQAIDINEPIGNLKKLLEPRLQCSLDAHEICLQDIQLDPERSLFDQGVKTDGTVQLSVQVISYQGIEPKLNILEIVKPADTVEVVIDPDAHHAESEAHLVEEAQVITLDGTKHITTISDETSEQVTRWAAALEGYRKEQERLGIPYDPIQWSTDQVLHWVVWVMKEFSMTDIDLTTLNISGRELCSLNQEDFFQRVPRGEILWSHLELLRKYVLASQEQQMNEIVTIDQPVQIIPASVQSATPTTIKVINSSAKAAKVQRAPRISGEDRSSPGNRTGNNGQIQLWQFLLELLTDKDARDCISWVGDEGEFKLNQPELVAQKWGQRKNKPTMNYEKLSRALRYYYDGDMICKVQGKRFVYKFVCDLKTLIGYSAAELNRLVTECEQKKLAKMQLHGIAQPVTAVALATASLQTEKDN
Method in brief: as §1

ERG = biological target: T4, ERG (Homo sapiens, UniProt P11308 1-479); details: protein: recombinant; tags: N-terminal GST; dsDNA, one strand shown
T4 sequence: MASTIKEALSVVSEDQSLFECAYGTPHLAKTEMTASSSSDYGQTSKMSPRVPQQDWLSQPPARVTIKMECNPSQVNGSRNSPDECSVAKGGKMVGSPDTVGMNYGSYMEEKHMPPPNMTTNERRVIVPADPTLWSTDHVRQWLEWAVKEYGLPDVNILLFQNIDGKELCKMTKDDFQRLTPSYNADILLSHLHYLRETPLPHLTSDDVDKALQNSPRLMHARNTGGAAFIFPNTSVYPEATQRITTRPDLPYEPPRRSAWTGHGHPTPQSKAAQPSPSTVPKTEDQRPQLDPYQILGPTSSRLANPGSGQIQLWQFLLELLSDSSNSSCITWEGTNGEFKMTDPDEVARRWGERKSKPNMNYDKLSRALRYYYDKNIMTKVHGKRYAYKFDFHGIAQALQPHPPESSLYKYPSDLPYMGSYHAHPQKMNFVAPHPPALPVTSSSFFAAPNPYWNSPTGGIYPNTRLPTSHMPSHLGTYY
Method in brief: as §1

ELF1 = ELF1 (Homo sapiens, UniProt P32519 1-619); details: protein: recombinant; tags: N-terminal GST; dsDNA, one strand shown
Method in brief: as §1

EHF = biological target: T5, EHF (Homo sapiens, UniProt Q9NZC4 1-300); details: protein: recombinant; tags: N-terminal GST; dsDNA, one strand shown
T5 sequence: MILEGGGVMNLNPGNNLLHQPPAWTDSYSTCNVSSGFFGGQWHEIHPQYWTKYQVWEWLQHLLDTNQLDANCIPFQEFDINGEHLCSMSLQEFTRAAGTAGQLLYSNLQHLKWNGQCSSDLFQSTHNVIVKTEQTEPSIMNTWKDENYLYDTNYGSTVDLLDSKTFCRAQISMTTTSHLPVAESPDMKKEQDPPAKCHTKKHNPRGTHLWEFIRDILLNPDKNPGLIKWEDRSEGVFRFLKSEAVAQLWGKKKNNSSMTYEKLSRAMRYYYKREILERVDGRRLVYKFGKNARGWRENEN
Method in brief: as §1

SPI1 = SPI1 (Homo sapiens, UniProt P17947 1-270); details: protein: recombinant; tags: N-terminal GST; dsDNA, one strand shown
Method in brief: as §1

SPIB = SPIB (Homo sapiens, UniProt Q01892 1-262); details: protein: recombinant; tags: N-terminal GST; dsDNA, one strand shown
Method in brief: as §1

ELK3 = biological target: T6, ELK3 (Homo sapiens, UniProt P41970 1-407); details: protein: recombinant; tags: N-terminal GST; dsDNA, one strand shown
T6 sequence: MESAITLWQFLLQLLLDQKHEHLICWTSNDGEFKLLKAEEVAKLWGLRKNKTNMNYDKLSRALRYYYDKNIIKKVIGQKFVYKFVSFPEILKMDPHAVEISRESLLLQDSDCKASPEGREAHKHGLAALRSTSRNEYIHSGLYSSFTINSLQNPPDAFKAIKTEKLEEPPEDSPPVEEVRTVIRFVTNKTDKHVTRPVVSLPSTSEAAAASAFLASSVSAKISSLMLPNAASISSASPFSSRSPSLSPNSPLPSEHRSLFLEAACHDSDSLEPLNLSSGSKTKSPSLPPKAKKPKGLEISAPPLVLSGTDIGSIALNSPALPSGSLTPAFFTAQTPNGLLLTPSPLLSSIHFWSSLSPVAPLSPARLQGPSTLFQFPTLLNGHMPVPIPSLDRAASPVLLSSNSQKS
Method in brief: as §1

FEV = biological target: T7, FEV (Homo sapiens, UniProt Q99581 1-238); details: protein: recombinant; tags: N-terminal GST; dsDNA, one strand shown
T7 sequence: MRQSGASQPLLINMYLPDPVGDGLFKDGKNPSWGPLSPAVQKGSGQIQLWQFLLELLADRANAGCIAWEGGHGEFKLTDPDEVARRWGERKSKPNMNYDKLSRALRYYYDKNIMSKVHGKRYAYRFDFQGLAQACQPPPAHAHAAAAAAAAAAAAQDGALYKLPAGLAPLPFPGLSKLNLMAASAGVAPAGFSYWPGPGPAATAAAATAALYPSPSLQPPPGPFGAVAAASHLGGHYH
Method in brief: as §1

ETV5 = ETV5 (Homo sapiens, UniProt P41161 1-510); details: protein: recombinant; tags: N-terminal GST; dsDNA, one strand shown
Method in brief: as §1

HSF1 = HSF1 (Homo sapiens, UniProt Q00613 1-529); details: protein: recombinant; tags: N-terminal GST; chain copies: 3; dsDNA, one strand shown
Method in brief: as §1

SPIC = biological target: T8, SPIC (Homo sapiens, UniProt Q8N5J4 1-248); details: protein: recombinant; tags: N-terminal GST; dsDNA, one strand shown
T8 sequence: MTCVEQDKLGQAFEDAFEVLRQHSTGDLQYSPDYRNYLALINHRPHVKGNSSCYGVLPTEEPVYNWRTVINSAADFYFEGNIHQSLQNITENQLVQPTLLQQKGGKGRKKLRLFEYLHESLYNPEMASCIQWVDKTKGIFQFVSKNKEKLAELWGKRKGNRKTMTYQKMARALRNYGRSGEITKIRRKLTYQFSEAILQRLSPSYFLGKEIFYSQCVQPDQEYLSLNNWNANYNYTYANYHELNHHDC
Method in brief: as §1

ELF4 = ELF4 (Homo sapiens, UniProt Q99607 1-663); details: protein: recombinant; tags: N-terminal GST; dsDNA, one strand shown
Method in brief: as §1

ELK4 = biological target: T9, ELK4 (Homo sapiens, UniProt P28324-2 1-405); details: protein: recombinant; tags: N-terminal GST; dsDNA, one strand shown
T9 sequence: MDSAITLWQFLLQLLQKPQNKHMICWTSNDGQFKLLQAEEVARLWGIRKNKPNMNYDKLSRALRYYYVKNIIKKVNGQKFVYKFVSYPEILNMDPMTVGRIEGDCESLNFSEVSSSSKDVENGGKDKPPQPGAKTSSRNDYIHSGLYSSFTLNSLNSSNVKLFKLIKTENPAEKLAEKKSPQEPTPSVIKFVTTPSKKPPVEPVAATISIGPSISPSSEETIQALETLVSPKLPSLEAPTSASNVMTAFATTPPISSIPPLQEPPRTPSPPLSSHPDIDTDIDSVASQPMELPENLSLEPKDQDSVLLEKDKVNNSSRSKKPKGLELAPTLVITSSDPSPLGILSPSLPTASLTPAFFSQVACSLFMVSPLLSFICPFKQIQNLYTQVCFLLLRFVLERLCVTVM
Method in brief: as §1

ETV2 = biological target: T10, ETV2 (Homo sapiens, UniProt O00321 1-342); details: protein: recombinant; tags: N-terminal GST; dsDNA, one strand shown
T10 sequence: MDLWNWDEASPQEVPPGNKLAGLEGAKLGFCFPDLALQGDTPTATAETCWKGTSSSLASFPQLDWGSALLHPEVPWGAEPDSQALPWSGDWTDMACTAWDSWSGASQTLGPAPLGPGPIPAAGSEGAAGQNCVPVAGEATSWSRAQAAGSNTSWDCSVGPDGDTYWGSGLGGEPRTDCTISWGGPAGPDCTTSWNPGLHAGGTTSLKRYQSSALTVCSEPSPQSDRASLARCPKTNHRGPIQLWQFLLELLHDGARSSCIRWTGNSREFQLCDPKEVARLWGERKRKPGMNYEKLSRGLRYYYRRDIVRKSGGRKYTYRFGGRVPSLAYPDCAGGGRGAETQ
Method in brief: as §1

ELF3 = biological target: T11, ELF3 (Homo sapiens, UniProt P78545 1-371); details: protein: recombinant; tags: N-terminal GST; dsDNA, one strand shown
T11 sequence: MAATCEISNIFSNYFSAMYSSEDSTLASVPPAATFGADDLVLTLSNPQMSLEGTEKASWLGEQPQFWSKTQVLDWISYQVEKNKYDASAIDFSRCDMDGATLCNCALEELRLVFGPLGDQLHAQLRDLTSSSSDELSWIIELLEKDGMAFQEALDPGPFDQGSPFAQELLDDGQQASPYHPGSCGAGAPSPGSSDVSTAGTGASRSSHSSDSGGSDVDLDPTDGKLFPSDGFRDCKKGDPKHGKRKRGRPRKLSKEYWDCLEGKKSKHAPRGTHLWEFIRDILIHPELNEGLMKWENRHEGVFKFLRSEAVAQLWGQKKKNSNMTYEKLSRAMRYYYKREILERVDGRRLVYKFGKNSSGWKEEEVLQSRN
Method in brief: as §1

CRX = CRX (Homo sapiens, UniProt O43186 1-299); details: protein: recombinant; tags: N-terminal GST; dsDNA, one strand shown
Method in brief: as §1

ETV1 = ETV1 (Homo sapiens, UniProt P50549 1-477); details: protein: recombinant; tags: N-terminal GST; dsDNA, one strand shown
Method in brief: as §1

SPIB, sequence (Q01892 whole entry): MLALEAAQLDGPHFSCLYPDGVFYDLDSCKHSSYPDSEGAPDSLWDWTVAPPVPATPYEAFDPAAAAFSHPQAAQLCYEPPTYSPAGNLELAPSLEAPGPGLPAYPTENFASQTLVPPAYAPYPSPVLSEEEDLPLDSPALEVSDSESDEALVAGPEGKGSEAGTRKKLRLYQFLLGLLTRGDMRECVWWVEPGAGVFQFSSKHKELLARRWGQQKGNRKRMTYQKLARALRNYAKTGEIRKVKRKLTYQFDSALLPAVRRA
ETV1, sequence (P50549 whole entry): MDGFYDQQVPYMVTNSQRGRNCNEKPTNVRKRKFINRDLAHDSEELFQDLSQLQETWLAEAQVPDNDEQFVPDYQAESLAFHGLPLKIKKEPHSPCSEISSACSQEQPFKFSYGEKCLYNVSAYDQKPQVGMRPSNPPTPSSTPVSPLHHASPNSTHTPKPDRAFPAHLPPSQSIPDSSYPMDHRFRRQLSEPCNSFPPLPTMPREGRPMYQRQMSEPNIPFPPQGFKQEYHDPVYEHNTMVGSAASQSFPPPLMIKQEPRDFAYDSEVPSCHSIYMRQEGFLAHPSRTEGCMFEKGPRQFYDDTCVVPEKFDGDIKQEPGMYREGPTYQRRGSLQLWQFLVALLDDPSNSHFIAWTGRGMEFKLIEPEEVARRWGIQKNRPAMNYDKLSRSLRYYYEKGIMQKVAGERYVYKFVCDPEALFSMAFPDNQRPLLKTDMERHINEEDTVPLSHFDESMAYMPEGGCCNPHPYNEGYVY
HSF1, sequence (Q00613 whole entry): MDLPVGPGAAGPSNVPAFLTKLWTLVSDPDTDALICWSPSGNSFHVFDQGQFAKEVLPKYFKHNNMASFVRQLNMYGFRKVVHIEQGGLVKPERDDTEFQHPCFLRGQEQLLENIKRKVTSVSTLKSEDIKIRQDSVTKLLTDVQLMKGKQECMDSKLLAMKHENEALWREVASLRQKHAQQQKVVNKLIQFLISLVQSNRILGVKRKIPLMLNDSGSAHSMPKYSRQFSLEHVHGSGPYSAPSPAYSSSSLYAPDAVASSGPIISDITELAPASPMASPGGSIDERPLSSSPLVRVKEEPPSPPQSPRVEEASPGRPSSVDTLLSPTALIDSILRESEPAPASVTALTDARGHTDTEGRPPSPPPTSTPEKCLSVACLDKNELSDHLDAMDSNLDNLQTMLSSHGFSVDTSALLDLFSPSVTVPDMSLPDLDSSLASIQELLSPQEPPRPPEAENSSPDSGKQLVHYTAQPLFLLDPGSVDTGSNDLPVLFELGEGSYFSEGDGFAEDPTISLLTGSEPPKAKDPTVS
CRX, sequence (O43186 whole entry): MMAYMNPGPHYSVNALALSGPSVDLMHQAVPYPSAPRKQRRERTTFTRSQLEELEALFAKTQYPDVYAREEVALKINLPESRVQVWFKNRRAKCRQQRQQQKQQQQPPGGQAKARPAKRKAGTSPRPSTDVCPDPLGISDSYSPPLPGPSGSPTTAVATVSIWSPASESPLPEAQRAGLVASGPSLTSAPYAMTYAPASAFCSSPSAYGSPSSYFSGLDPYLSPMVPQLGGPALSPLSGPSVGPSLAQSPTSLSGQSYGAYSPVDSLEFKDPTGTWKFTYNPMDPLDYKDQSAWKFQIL
ETV5, sequence (P41161 whole entry): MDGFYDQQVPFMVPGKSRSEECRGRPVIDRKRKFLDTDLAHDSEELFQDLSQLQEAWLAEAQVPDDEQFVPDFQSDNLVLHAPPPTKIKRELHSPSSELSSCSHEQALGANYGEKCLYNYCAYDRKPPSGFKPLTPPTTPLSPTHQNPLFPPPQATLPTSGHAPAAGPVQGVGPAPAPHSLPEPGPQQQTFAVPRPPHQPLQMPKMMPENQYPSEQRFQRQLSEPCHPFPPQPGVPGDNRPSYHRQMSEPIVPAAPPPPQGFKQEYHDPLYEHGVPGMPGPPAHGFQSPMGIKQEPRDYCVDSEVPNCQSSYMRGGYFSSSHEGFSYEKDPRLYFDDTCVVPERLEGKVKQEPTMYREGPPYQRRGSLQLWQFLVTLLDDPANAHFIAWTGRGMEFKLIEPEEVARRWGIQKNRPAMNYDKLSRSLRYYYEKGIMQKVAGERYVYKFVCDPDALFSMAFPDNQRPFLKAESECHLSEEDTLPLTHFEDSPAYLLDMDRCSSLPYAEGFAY
ELF4, sequence (Q99607 whole entry): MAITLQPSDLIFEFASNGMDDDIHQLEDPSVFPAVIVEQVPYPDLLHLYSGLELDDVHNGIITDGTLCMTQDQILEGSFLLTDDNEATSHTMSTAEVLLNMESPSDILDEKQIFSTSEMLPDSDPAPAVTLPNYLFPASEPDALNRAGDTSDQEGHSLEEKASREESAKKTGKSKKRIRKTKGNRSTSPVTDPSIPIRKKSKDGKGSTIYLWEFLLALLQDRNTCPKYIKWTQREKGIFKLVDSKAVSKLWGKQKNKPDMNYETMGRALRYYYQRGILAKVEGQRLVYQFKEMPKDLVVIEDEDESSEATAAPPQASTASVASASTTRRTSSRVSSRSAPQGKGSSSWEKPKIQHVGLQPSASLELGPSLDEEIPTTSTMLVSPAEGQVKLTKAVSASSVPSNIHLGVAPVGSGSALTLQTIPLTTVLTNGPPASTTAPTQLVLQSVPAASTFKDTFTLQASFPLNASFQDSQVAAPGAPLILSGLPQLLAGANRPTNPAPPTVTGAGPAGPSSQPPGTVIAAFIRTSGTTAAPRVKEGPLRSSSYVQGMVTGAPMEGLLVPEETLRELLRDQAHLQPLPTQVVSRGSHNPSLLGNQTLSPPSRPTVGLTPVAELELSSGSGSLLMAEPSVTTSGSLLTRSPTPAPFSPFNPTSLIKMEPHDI
ELF1, sequence (P32519 whole entry): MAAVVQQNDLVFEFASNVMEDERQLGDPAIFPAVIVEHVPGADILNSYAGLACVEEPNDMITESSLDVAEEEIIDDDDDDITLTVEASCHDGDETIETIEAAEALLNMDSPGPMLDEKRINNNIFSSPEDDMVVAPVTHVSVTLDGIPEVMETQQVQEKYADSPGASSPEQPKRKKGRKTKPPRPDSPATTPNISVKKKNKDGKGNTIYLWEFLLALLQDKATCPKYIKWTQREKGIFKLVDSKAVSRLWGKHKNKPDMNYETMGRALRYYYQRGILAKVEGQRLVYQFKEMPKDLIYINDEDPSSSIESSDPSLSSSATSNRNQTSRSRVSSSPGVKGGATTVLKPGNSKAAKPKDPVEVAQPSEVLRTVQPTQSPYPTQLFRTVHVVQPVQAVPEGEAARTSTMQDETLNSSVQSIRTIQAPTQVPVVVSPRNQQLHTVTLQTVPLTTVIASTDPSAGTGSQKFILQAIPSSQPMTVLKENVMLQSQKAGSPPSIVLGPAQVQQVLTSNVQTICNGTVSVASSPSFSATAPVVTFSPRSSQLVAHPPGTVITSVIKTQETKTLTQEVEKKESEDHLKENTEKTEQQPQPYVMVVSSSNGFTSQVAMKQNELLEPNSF

Sequence: TTAACT
- binding signal (FLI1): 1.18 fold enrichment (6-mer frequency, TF over GST control)
- binding signal (ELK1): 1.14 fold enrichment (6-mer frequency, TF over GST control)
- binding signal (GABPA): 1.15 fold enrichment (6-mer frequency, TF over GST control)
- binding signal (ERG): 1.17 fold enrichment (6-mer frequency, TF over GST control)
- binding signal (ELF1): 1.27 fold enrichment (6-mer frequency, TF over GST control)
- binding signal (EHF): 1.1 fold enrichment (6-mer frequency, TF over GST control)
- binding signal (SPI1): 1.23 fold enrichment (6-mer frequency, TF over GST control)
- binding signal (SPIB): 1.21 fold enrichment (6-mer frequency, TF over GST control)
- binding signal (ELK3): 1.19 fold enrichment (6-mer frequency, TF over GST control)
- binding signal (FEV): 1.25 fold enrichment (6-mer frequency, TF over GST control)
- binding signal (ETV5): 1.2 fold enrichment (6-mer frequency, TF over GST control)
- binding signal (HSF1): 1.79 fold enrichment (6-mer frequency, TF over GST control)
- binding signal (SPIC): 1.36 fold enrichment (6-mer frequency, TF over GST control)
- binding signal (ELF4): 1.23 fold enrichment (6-mer frequency, TF over GST control)
- binding signal (ELK4): 1.2 fold enrichment (6-mer frequency, TF over GST control)
- binding signal (ETV2): 1.17 fold enrichment (6-mer frequency, TF over GST control)
- binding signal (ELF3): 1.21 fold enrichment (6-mer frequency, TF over GST control)
- binding signal (CRX): 2.72 fold enrichment (6-mer frequency, TF over GST control)
- binding signal (ETV1): 1.16 fold enrichment (6-mer frequency, TF over GST control)
